The nature of test [1]: AGP1-GFP expression modulators, hit retest, confirmation, cell-based, flow cytometry, S. cerevisiae, cherry picks (AID 2273;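 active = GFP response above 150% of the DMSO level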;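 also: median GFP channel fluorescence over the whole cell population gate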). The conditions noted are these: S. cerevisiae AGP1-GFP strain, 3 h, at 10 µM.
Test [2] deals with Integrin beta-1 (Homo sapiens) + Integrin alpha-4 (Homo sapiens) (UniProt P13612+P05556). As to the kind of experiment: inhibition of HUTS-21 binding to VLA-4, pilot screen, VLA-4 allosteric modulator project, U937 cells, HUTS-21 mAb, flow cytometry, validation set (AID 2674;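 active = inhibition above 50%, about 3 SD of the validation set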;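 also: antibody binding induced by the VLA-4 ligand LDV present at three times its Kd; 0% = LDV ligand with antibody and no compound and 100% = antibody without LDV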). The settings on record: HUTS-21 LIBS mAb binding, at 6.7 µM, stronger effect = higher value, binding induced by LDV ligand.
Chain of Integrin beta-1 (Homo sapiens) + Integrin alpha-4 (Homo sapiens) (P05556 whole entry, looked up): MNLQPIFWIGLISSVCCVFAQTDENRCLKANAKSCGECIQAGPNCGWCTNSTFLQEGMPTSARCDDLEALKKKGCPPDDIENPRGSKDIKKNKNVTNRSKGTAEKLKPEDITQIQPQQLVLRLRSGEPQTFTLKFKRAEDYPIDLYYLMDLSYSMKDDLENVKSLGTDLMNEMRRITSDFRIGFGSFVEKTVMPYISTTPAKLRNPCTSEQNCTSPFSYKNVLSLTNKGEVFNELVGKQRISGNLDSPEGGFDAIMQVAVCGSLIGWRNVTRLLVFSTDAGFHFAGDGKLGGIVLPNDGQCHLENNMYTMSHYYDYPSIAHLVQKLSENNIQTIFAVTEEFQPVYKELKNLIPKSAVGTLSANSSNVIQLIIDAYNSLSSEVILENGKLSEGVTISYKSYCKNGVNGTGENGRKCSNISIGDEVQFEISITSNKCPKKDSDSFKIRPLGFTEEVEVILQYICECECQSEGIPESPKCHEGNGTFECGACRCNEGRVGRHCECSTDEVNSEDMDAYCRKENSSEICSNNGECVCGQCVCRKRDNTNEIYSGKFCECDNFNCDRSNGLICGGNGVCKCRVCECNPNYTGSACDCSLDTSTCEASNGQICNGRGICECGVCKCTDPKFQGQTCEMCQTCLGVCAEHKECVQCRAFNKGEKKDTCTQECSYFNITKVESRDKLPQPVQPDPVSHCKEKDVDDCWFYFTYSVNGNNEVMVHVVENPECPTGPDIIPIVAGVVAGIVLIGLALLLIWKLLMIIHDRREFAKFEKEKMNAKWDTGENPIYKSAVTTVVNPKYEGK
Chain of Integrin beta-1 (Homo sapiens) + Integrin alpha-4 (Homo sapiens) (P13612 whole entry, looked up): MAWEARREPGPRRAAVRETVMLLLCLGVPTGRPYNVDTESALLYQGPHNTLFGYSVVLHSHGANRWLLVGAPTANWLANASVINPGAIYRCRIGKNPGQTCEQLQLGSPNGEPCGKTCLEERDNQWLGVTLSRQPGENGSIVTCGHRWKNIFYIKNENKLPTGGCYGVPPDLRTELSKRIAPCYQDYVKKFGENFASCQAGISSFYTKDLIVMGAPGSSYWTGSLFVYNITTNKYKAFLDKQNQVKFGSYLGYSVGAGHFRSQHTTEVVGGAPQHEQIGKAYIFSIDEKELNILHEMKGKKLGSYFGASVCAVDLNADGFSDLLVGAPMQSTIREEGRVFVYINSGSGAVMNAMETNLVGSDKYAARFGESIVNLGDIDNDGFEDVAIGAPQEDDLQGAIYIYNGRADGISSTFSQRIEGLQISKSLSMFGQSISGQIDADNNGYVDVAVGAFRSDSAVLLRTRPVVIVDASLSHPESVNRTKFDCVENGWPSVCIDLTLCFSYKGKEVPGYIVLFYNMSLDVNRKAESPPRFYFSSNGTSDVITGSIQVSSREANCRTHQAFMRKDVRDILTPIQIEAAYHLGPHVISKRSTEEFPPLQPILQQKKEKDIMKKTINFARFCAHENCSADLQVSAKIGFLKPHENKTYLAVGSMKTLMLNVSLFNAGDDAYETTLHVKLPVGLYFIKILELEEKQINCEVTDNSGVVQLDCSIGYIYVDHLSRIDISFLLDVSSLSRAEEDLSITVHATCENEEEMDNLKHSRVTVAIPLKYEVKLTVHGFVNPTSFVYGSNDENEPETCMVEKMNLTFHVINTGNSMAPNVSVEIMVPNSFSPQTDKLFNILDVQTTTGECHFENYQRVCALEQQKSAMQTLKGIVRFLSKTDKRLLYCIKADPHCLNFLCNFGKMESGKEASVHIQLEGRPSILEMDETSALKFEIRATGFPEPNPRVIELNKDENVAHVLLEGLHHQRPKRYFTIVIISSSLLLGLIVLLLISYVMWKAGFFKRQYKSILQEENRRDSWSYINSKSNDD

Test [3] can be described thus: superoxide lowering in aged yeast cells, pilot screen, validation compound set (AID 2706).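 Also: yeast exposed to compound for one week at 30 degrees C before staining; 100% = mean of all compound wells on the same plate.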 The settings on record: S. cerevisiae aging, superoxide DHE fluorescence; at 10 µM; stronger effect = lower value.
Test [4] deals with Beta-adrenergic receptor kinase 1 (Homo sapiens) (UniProt P25098). As to the kind of experiment: GRK2 binders displacing RNA aptamer, biochemical, validation, human GRK2, bead flow cytometry (AID 488806;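 active = aptamer binding inhibition above 30%, about 3 SD of noise from non-fluorescent compounds; inactive = inhibition at or below 30%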). The settings on record: bead-bound GRK2, FAM-aptamer displacement, at 10 µM, stronger effect = higher value. Background: A flow cytometer gives signals particle by particle.
Chain of Beta-adrenergic receptor kinase 1 (Homo sapiens) (P25098 whole entry, looked up): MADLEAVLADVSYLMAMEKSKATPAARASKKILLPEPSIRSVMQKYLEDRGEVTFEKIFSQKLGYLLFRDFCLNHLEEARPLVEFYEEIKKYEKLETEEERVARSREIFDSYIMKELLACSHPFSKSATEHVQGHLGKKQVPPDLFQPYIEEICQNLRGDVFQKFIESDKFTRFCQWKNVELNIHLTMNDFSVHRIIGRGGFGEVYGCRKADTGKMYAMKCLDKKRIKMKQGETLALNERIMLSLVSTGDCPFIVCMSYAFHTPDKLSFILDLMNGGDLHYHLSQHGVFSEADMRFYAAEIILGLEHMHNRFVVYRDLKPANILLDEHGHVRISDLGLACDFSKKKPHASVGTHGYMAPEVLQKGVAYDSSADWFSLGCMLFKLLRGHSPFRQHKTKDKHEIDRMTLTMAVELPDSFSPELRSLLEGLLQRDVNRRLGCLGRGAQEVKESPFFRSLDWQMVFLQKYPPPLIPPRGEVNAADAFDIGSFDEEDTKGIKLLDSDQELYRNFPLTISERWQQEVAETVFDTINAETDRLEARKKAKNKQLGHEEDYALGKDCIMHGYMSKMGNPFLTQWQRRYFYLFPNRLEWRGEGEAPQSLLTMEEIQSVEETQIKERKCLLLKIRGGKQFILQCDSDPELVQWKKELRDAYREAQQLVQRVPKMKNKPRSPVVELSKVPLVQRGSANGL
Test [5] deals with Beta-2 adrenergic receptor (Homo sapiens) (UniProt P07550). Briefly: beta2AR agonists driving receptor internalization, pilot screen, cell-based, FAP fluorogen, flow cytometry, validation set (AID 504459;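 active = percent response above 42, roughly 3 SD of non-fluorescent test compounds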;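 also: agonist-driven loss of surface beta2AR via internalization measured by FAP dye flow cytometry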). The settings on record: Am2.2-beta2AR cells, FAP surface receptor flow cytometry; at 10 µM; stronger effect = higher value.
Chain of Beta-2 adrenergic receptor (Homo sapiens) (P07550 whole entry, looked up): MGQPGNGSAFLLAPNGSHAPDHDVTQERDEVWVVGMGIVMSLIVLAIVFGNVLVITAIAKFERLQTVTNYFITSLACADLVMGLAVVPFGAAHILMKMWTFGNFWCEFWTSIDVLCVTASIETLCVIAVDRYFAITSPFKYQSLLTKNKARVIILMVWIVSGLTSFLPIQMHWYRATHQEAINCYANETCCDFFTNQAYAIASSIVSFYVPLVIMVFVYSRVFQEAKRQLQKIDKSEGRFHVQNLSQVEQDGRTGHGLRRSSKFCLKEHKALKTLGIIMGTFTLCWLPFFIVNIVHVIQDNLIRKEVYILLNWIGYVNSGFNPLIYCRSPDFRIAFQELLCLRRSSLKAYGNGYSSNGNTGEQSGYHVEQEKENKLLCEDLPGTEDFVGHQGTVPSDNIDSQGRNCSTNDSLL
The target of test [6] is AP-2 complex subunit beta (Homo sapiens) (UniProt P63010). As to the kind of experiment: inhibitors of arrestin peptide binding to AP2, pilot screen, biochemical, validation set, GST-AP2 beads, flow cytometry (AID 504541;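 active = inhibition above 54%, about 3 SD of non-fluorescent compounds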;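 also: AP2 carries R879A mutation and is captured from E. coli lysate; bead-bound FITC arrestin peptide fluorescence measuring arrestin peptide binding to AP2; 0% = DMSO wells and 100% = excess unlabeled arrestin peptide control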). The settings on record: FITC arrestin peptide, at 10 µM, stronger effect = higher value, AP2 beta2 appendage fragment, R879A mutant.
Chain of AP-2 complex subunit beta (Homo sapiens) (P63010 whole entry, looked up, the tested form may be a part, one chain of several): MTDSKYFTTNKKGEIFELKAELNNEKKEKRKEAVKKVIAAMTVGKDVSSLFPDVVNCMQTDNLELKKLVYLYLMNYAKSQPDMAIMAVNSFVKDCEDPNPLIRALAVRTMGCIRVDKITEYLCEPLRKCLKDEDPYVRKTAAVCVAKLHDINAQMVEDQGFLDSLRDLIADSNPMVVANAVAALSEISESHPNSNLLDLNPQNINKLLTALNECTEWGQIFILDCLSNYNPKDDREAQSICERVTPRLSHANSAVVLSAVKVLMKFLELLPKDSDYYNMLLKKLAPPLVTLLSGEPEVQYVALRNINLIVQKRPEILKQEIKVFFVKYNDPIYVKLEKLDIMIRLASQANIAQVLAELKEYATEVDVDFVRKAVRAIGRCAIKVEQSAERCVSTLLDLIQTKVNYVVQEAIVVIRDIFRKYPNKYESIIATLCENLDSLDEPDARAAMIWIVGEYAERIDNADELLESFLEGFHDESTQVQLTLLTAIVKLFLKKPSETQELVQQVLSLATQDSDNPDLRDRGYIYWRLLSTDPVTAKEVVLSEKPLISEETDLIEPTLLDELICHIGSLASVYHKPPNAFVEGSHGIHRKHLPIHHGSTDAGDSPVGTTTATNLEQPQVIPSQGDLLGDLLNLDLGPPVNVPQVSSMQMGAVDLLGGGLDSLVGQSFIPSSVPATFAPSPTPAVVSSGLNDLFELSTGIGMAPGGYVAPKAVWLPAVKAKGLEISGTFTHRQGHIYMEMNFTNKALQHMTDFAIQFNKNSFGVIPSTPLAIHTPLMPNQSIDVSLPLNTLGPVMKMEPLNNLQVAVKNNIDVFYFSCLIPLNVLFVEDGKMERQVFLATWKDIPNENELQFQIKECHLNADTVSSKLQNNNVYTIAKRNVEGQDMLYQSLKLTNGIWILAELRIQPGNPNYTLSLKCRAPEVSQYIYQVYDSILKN
The nature of test [7]: yeast V-ATPase proton transport modulators, S. cerevisiae, pHLuorin, HTS validation (AID 504600; in the data active = response above about 15%;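 also: plate controls were DMSO for no effect and reference compound for full effect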). The conditions noted are these: S. cerevisiae pHLuorin cytosolic pH, at 10 µM, stronger effect = higher value.
Test [8] has as its system anti-desmoglein-3 scFv antibody binding to human DSG3. Briefly: inhibitors of anti-DSG3 scFv binding to DSG3, pilot screen, biochemical, validation compound set, bead-based, flow cytometry (AID 588368;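 active = binding below the plate cutoff, the plate median minus 3 SD, with a reading above zero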;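 also: signal is the median channel fluorescence of bead-bound GFP antibody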). The settings on record: Protein G beads, DSG3-Fc, scFv-GFP binding, at 10 µM, stronger effect = lower value.
Test [9] is described as follows: inhibitors of fungal efflux pumps CDR1, CDR2, MDR1, pilot screen, validation compound set, multiplex, phenotypic (AID 588506;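 active = efflux inhibition above 0.42, the validation set average plus 4 SD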;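 also: Nile Red retained in cells so higher fluorescence means more efflux inhibition; 0 = negative control wells and 1 = enniatin B 25 µM full block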). The conditions noted are these: S. cerevisiae pump-expressing triplex, Nile Red efflux flow cytometry; at 10 µM; stronger effect = higher value; the pumps come from Candida albicans.
Test [10] has as its target ATP-binding cassette sub-family B member 6 (Homo sapiens) (UniProt Q9NP58). Briefly: ABCB6 transporter inhibitors, pilot screen, K562-ABCB6 cells, flow cytometry, validation set (AID 588550;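 active = inhibition above the screen-wide mean plus 3 SD, about 51%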;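 also: 0% = DMSO wells and 100% = benzethonium chloride 70 µM positive control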). The conditions noted are these: K562-ABCB6 porphyrin accumulation, 1 h, at 10 µM, stronger effect = higher value.
Test [11] can be described thus: promoters of myeloid differentiation in arrested cells, primary screen, cell-based, GFP/MAC1 double positive, flow cytometry, validation set (AID 588685;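 active = differentiation response of at least 50%, scaled between solvent and reference control, from cells with both markers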;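 also: compound exposure lasts four days before antibody staining and flow analysis; 0% = DMSO wells and 100% = 5 µM fulvestrant positive control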). The conditions noted are these: ER-HoxA9 marrow cells, stronger effect = higher value, normalized: vehicle 0, fulvestrant 100.

The text below walks through data of PubChem BioAssay.

Structures are written as SMILES. Several values for one entry are separate records, joined by “and”; a condition that tells them apart may be missing. Equal values may be shown once. Values without a mark were called inactive. Activity calls are given as the source filed them.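 The calls were made as follows, unless noted: active = superoxide response below 65% of plate, a cut near 3 SD across the whole screen; inactive = the rest.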

Chain of ATP-binding cassette sub-family B member 6 (Homo sapiens) (Q9NP58 whole entry, looked up): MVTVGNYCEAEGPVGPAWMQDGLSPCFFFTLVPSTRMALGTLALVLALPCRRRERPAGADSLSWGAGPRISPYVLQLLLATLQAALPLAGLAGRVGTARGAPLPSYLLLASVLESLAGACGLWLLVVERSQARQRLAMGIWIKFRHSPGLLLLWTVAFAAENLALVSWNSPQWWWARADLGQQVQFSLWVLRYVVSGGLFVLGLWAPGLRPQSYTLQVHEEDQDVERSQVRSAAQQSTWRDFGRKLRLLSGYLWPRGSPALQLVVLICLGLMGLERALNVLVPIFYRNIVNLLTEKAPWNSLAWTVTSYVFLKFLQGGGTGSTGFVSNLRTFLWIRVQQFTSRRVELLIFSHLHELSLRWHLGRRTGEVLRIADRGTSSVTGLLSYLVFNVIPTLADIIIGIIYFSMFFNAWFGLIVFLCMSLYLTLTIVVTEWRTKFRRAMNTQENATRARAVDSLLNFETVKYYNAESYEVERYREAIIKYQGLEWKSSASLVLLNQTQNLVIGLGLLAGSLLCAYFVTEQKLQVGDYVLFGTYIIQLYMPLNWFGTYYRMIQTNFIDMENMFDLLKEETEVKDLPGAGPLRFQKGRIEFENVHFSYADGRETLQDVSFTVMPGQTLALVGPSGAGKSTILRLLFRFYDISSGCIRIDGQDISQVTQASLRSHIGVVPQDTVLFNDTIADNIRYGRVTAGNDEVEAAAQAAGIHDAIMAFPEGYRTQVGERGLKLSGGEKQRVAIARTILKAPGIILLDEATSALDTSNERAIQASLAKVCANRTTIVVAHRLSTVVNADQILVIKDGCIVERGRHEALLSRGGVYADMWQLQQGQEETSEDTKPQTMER

In the case of `C[C@]12CC[C@@H]3c4ccc(O)cc4C(=O)C[C@H]3[C@@H]1CC[C@@H]2O`, the GFP response, % of DMSO in [1] was 97.2%. The inhibition – broadly, the relative decrease from the control value, in per cent – was -0.33% in test [2], 44.1% in [6] and 0% in test [10]. The superoxide response (% of plate) in [3] was 104%. The aptamer binding inhibition in [4] was 1%. The response was -10.5% in [5] and -4.63% in test [7]. In addition, the binding (% of control) in [8] is 91.9%. In test [9], the efflux inhibition (fraction of control) is 0.37. In test [11], the differentiation response is 0.82%.
Take `Cn1c(=O)c(C(=O)NCCO)c(O)c2ccccc21`: in test [1], the GFP response, % of DMSO was 98.3%. Besides, the inhibition in [2] was 15.9%; in test [6], 6.89%; in test [10], 1%. The superoxide response (% of plate) in test [3] is 104%. Also, the aptamer binding inhibition in [4] is 6%. Moreover, the response in test [5] is -29.6%; in test [7], 2.23%. For the same molecule, in test [8], the binding (% of control) was 103%. In test [9], the efflux inhibition (fraction of control) was 0. The differentiation response in [11] was -5.97%.
Take `OC(CCN1CCCCC1)(c1ccccc1)c1ccccc1`: in test [1], the GFP response, % of DMSO was 96.3%. Also, the figures for the inhibition in test [2], in test [6] and in test [10] were 12.3%, 2.98% and 8%, respectively. In addition, the superoxide response (% of plate) in [3] was 107%. Besides, in test [4], the aptamer binding inhibition was 2%. Further, the response in test [5] is 1.89%; in [7] it was 5.35%. In addition, the binding (% of control) in [8] was 103%. Also, the efflux inhibition (fraction of control) in [9] was -0.24. In [11], the differentiation response is -4.91%.
For the molecule `CN1CCN2c3ccccc3Cc3ccccc3C2C1` (centres undefined), the GFP response, % of DMSO in [1] was 97.6%. Further, the inhibition in test [2] was 8.4%; in [6] it was 36.1%; in test [10] it was 3%. In addition, the superoxide response (% of plate) in test [3] was 99.6%. Moreover, the aptamer binding inhibition in test [4] is 2%. Further, the response in test [5] was 4.6%; in test [7], -3.99%. In test [8], the binding (% of control) is 95.6%. Also, the efflux inhibition (fraction of control) in test [9] was -0.13. In test [11], the differentiation response was -0.82%.
As to `CC(=O)OCC(=O)[C@@]1(O)CC[C@H]2[C@@H]3CCC4=CC(=O)CC[C@]4(C)[C@H]3[C@@H](O)C[C@@]21C`, in test [1], the GFP response, % of DMSO was 97%. Further, the inhibition in [2] is -4.6%; in test [6], -11.1%; in test [10], -2%. In [3], the superoxide response (% of plate) was 101%. Besides, the aptamer binding inhibition in test [4] is -1%. In addition, the response is 6.11% in [5] and 2.08% in test [7]. The binding (% of control) in test [8] was 98.4%. For the same molecule, the efflux inhibition (fraction of control) in [9] was -0.26. The differentiation response in test [11] was -1.71%.
With `C[n+]1ccccc1/C=N/O`, the GFP response, % of DMSO in [1] was 98%. Also, the inhibition in test [2] is 15.2% and -21.2%; in test [6] it was -7.09% and 7.17%; in test [10], 9% and 0%. Also, in test [3], the superoxide response (% of plate) is 102% and 95%. For the same molecule, in test [4], the aptamer binding inhibition was 2% and 0%. In addition, the response was 5.73% and -2.86% in test [5]; -0.64% and -1.12% in [7]. In [8], the binding (% of control) was 104% and 95.1%. In addition, in test [9], the efflux inhibition (fraction of control) was -0.2 and -0.47. Further, the differentiation response in [11] was 0.82% and 2.74%.
`CCOC(=O)C(Cc1cc(C(C)=O)ccc1OC(C)C)C(=O)OCC`: the GFP response, % of DMSO in test [1] was 90.8%. Further, the results for the inhibition in test [2], in [6] and in test [10] were -1.3%, 47% and 10%, respectively. In addition, the superoxide response (% of plate) in test [3] was 91%. In addition, the aptamer binding inhibition in test [4] was 4%. The response in test [5] is -7.47%; in test [7] it was -8.56%. In addition, in test [8], the binding (% of control) is 99.8%. Further, the efflux inhibition (fraction of control) in test [9] is -0.09. The differentiation response in test [11] was 4.09%.
For `O=C(NC1CCCCC1)N1CCc2[nH]c3ccccc3c2C1`, the GFP response, % of DMSO in test [1] was 96%. Besides, the inhibition is 24.9% in test [2], 12.6% in test [6] and 6% in [10]. For the same molecule, the superoxide response (% of plate) in test [3] is 90.3%. In addition, the aptamer binding inhibition in [4] is 3%. The response is 10.8% in test [5] and 13.8% in test [7]. The binding (% of control) in test [8] is 219%. In [9], the efflux inhibition (fraction of control) was 0.27. Besides, the differentiation response in [11] is 10.6%.
Regarding `N=c1nc(N2CCCCC2)cc(N)n1O`, in [1], the GFP response, % of DMSO is 98.9%. Further, the inhibition in test [2] is 16.2%; in test [6] it was 33.9%; in test [10], 115% (active). Further, the superoxide response (% of plate) in [3] is 89.4%. In addition, the aptamer binding inhibition in test [4] was 2%. The response in test [5] is -8.64%; in test [7] it was -5.96%. For the same molecule, the binding (% of control) in test [8] is 98.5%. In addition, the efflux inhibition (fraction of control) in [9] is 0.37. In test [11], the differentiation response is 8.19%.
